# Reference: the supplement of paper PMC4022240
# ± gives the standard deviation.
# How the values were obtained:
# Experiment in all cases: peptide microarray binding signal (635 nm), min-max normalized on array (fraction of array maximum); higher = stronger binding
# Conditions in all cases: peptide region: H3 11-23
# [1] = molecular target: T1, HaloTag-ATRX ADD domain (163-292)
# T1 chain: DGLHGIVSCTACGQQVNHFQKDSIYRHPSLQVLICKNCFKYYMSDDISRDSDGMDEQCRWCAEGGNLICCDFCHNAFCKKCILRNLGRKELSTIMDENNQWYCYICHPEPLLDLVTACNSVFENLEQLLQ
# Method in brief: (§1)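 Within each library, mean intensities of triplicate spots were min-max scaled to give the binding signal. The spots were histone 13-mer peptide–cellulose conjugates on nitrocellulose with a Cy3 tracer, blocked overnight at 4°C. They were then probed for 1 h at 4°C using biotin-labelled HaloTag reader fusions (10 nM to 1 μM) with streptavidin-Alexa Fluor 647 or rabbit histone antibodies (1:10,000 to 1:2,000) with anti-rabbit Alexa 647, and scanned at 635 nm for signal and 532 nm for misprints on an Axon GenePix 4000B.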
# [2] = molecular target: HaloTag-ING2 PHD (mouse Ing2 200-280)
# Method in brief: as §1
# [3] = molecular target: anti-H3K4me3 antibody ab8580
# Method in brief: as §1
# [4] = molecular target: anti-H3K9me3 antibody ab8898
# Method in brief: as §1
# [5] = peptide modifications: H3K14me1 H3K18ac, binder concentration: 1:2,000 dilution
# [6] = peptide modifications: H3K14me1 H3K18ac, binder concentration: 1:10,000 dilution
# [7] = peptide modifications: H3K14me1, binder concentration: 1:2,000 dilution
# [8] = peptide modifications: H3K14me1, binder concentration: 1:10,000 dilution
# [9] = peptide modifications: H3K14ac, binder concentration: 1:2,000 dilution
# [10] = peptide modifications: H3K14ac, binder concentration: 1:10,000 dilution
# [11] = peptide modifications: H3K14ac H3K18me2, binder concentration: 1:2,000 dilution
# [12] = peptide modifications: H3K14ac H3K18me2, binder concentration: 1:10,000 dilution
# [13] = peptide modifications: H3K14ac H3K18me3, binder concentration: 1:2,000 dilution
# [14] = peptide modifications: H3K14ac H3K18me3, binder concentration: 1:10,000 dilution
# [15] = peptide modifications: H3K14ac H3R17me2a, binder concentration: 1:2,000 dilution
# [16] = peptide modifications: H3K14ac H3R17me2a, binder concentration: 1:10,000 dilution
# [17] = peptide modifications: H3K14ac H3K18me1, binder concentration: 1:2,000 dilution
# [18] = peptide modifications: H3K14ac H3K18me1, binder concentration: 1:10,000 dilution
# [19] = peptide modifications: H3K14ac H3R17me1, binder concentration: 1:2,000 dilution
# [20] = peptide modifications: H3K14ac H3R17me1, binder concentration: 1:10,000 dilution
# [21] = peptide modifications: H3K14ac H3R17cit, binder concentration: 1:2,000 dilution
# [22] = peptide modifications: H3K14ac H3R17cit, binder concentration: 1:10,000 dilution
# [23] = peptide modifications: H3K14ac H3R17me2s, binder concentration: 1:2,000 dilution
# [24] = peptide modifications: H3K14ac H3R17me2s, binder concentration: 1:10,000 dilution
binder,measurement,setting,value
TGGKAPRKQLATK [H3 11-23 T G G Kme A P R Kac Q L A T K],peptide microarray binding signal,"[1]; peptide modifications: H3K14me1 H3K18ac, binder concentration: 50 nM",0.00715 ± 0.00026
same,peptide microarray binding signal,"[1]; peptide modifications: H3K14me1 H3K18ac, binder concentration: 500 nM",0.014 ± 0.00051
same,peptide microarray binding signal,"[2]; peptide modifications: H3K14me1 H3K18ac, binder concentration: 10 nM",0.014 ± 0.0016
same,peptide microarray binding signal,"[2]; peptide modifications: H3K14me1 H3K18ac, binder concentration: 100 nM",0.0363 ± 0.0088
same,peptide microarray binding signal,[3]; [5],0.007 ± 0.001
same,peptide microarray binding signal,[3]; [6],0.00331 ± 0.0003
same,peptide microarray binding signal,[4]; [5],0.00159 ± 1.9e-05
same,peptide microarray binding signal,[4]; [6],0.00127 ± 3.4e-05
TGGKAPRKQLATK [H3 11-23 T G G Kme A P R K Q L A T K],peptide microarray binding signal,"[1]; peptide modifications: H3K14me1, binder concentration: 50 nM",0.00646 ± 0.00024
same,peptide microarray binding signal,"[1]; peptide modifications: H3K14me1, binder concentration: 500 nM",0.0181 ± 0.002
same,peptide microarray binding signal,"[2]; peptide modifications: H3K14me1, binder concentration: 10 nM",0.00567 ± 0.00017
same,peptide microarray binding signal,"[2]; peptide modifications: H3K14me1, binder concentration: 100 nM",0.0256 ± 0.0033
same,peptide microarray binding signal,[3]; [7],0.0023 ± 0.00025
same,peptide microarray binding signal,[3]; [8],0.00108
same,peptide microarray binding signal,[4]; [7],0.004 ± 0.00032
same,peptide microarray binding signal,[4]; [8],0.00346 ± 0.00012
TGGKAPRKQLATK [H3 11-23 T G G Kac A P R K Q L A T K],peptide microarray binding signal,"[1]; peptide modifications: H3K14ac, binder concentration: 50 nM",0.0069 ± 0.00019
same,peptide microarray binding signal,"[1]; peptide modifications: H3K14ac, binder concentration: 500 nM",0.032 ± 0.0024
same,peptide microarray binding signal,"[2]; peptide modifications: H3K14ac, binder concentration: 10 nM",0.0291 ± 0.0036
same,peptide microarray binding signal,"[2]; peptide modifications: H3K14ac, binder concentration: 100 nM",0.0427 ± 0.0088
same,peptide microarray binding signal,[3]; [9],0.00429 ± 0.00017
same,peptide microarray binding signal,[3]; [10],0.00314 ± 0.00047
same,peptide microarray binding signal,[4]; [9],0.00606 ± 0.00038
same,peptide microarray binding signal,[4]; [10],0.00392 ± 0.00032
TGGKAPRKQLATK [H3 11-23 T G G Kac A P R Kme2 Q L A T K],peptide microarray binding signal,"[1]; peptide modifications: H3K14ac H3K18me2, binder concentration: 50 nM",0.00727 ± 0.00061
same,peptide microarray binding signal,"[1]; peptide modifications: H3K14ac H3K18me2, binder concentration: 500 nM",0.0126 ± 0.00024
same,peptide microarray binding signal,"[2]; peptide modifications: H3K14ac H3K18me2, binder concentration: 10 nM",0.0171 ± 0.0046
same,peptide microarray binding signal,"[2]; peptide modifications: H3K14ac H3K18me2, binder concentration: 100 nM",0.031 ± 0.014
same,peptide microarray binding signal,[3]; [11],0.0176 ± 0.0051
same,peptide microarray binding signal,[3]; [12],0.0145 ± 0.0016
same,peptide microarray binding signal,[4]; [11],0.00399 ± 0.00012
same,peptide microarray binding signal,[4]; [12],0.00346 ± 0.0001
TGGKAPRKQLATK [H3 11-23 T G G Kac A P R Kme3 Q L A T K],peptide microarray binding signal,"[1]; peptide modifications: H3K14ac H3K18me3, binder concentration: 50 nM",0.00953 ± 0.0014
same,peptide microarray binding signal,"[1]; peptide modifications: H3K14ac H3K18me3, binder concentration: 500 nM",0.00948 ± 0.00024
same,peptide microarray binding signal,"[2]; peptide modifications: H3K14ac H3K18me3, binder concentration: 10 nM",0.00841 ± 0.00063
same,peptide microarray binding signal,"[2]; peptide modifications: H3K14ac H3K18me3, binder concentration: 100 nM",0.0201 ± 0.0018
same,peptide microarray binding signal,[3]; [13],0.931 ± 0.11
same,peptide microarray binding signal,[3]; [14],0.499 ± 0.075
same,peptide microarray binding signal,[4]; [13],0.0555 ± 0.018
same,peptide microarray binding signal,[4]; [14],0.016 ± 0.00022
TGGKAPRKQLATK [H3 11-23 T G G Kac A P Rme2a K Q L A T K],peptide microarray binding signal,"[1]; peptide modifications: H3K14ac H3R17me2a, binder concentration: 50 nM",0.00981 ± 0.001
same,peptide microarray binding signal,"[1]; peptide modifications: H3K14ac H3R17me2a, binder concentration: 500 nM",0.0127 ± 0.00086
same,peptide microarray binding signal,"[2]; peptide modifications: H3K14ac H3R17me2a, binder concentration: 10 nM",0.0112 ± 0.00063
same,peptide microarray binding signal,"[2]; peptide modifications: H3K14ac H3R17me2a, binder concentration: 100 nM",0.0221 ± 0.00099
same,peptide microarray binding signal,[3]; [15],0.00436 ± 0.00064
same,peptide microarray binding signal,[3]; [16],0.00445 ± 0.00022
same,peptide microarray binding signal,[4]; [15],0.00344 ± 0.00027
same,peptide microarray binding signal,[4]; [16],0.002479 ± 2.2e-05
TGGKAPRKQLATK [H3 11-23 T G G Kac A P R Kme Q L A T K],peptide microarray binding signal,"[1]; peptide modifications: H3K14ac H3K18me1, binder concentration: 50 nM",0.00759 ± 8.2e-05
same,peptide microarray binding signal,"[1]; peptide modifications: H3K14ac H3K18me1, binder concentration: 500 nM",0.012 ± 0.00073
same,peptide microarray binding signal,"[2]; peptide modifications: H3K14ac H3K18me1, binder concentration: 10 nM",0.0187 ± 0.0021
same,peptide microarray binding signal,"[2]; peptide modifications: H3K14ac H3K18me1, binder concentration: 100 nM",0.0405 ± 0.011
same,peptide microarray binding signal,[3]; [17],0.0114 ± 0.0027
same,peptide microarray binding signal,[3]; [18],0.00725 ± 0.00036
same,peptide microarray binding signal,[4]; [17],0.00275 ± 0.00016
same,peptide microarray binding signal,[4]; [18],0.00219 ± 0.0001
TGGKAPRKQLATK [H3 11-23 T G G Kac A P Rme K Q L A T K],peptide microarray binding signal,"[1]; peptide modifications: H3K14ac H3R17me1, binder concentration: 50 nM",0.0113 ± 0.0011
same,peptide microarray binding signal,"[1]; peptide modifications: H3K14ac H3R17me1, binder concentration: 500 nM",0.0152 ± 0.00047
same,peptide microarray binding signal,"[2]; peptide modifications: H3K14ac H3R17me1, binder concentration: 10 nM",0.0182 ± 0.0058
same,peptide microarray binding signal,"[2]; peptide modifications: H3K14ac H3R17me1, binder concentration: 100 nM",0.0339 ± 0.014
same,peptide microarray binding signal,[3]; [19],0.00517 ± 0.00077
same,peptide microarray binding signal,[3]; [20],0.00719 ± 0.0015
same,peptide microarray binding signal,[4]; [19],0.00569 ± 0.00047
same,peptide microarray binding signal,[4]; [20],0.00404 ± 0.00028
TGGKAPRKQLATK [H3 11-23 T G G Kac A P Rcit K Q L A T K],peptide microarray binding signal,"[1]; peptide modifications: H3K14ac H3R17cit, binder concentration: 50 nM",0.00671 ± 0.00027
same,peptide microarray binding signal,"[1]; peptide modifications: H3K14ac H3R17cit, binder concentration: 500 nM",0.013 ± 0.00041
same,peptide microarray binding signal,"[2]; peptide modifications: H3K14ac H3R17cit, binder concentration: 10 nM",0.018 ± 0.0015
same,peptide microarray binding signal,"[2]; peptide modifications: H3K14ac H3R17cit, binder concentration: 100 nM",0.0345 ± 0.0076
same,peptide microarray binding signal,[3]; [21],0.00517 ± 0.00085
same,peptide microarray binding signal,[3]; [22],0.00297 ± 0.00013
same,peptide microarray binding signal,[4]; [21],0.00171 ± 5.6e-05
same,peptide microarray binding signal,[4]; [22],0.00127 ± 1.3e-05
TGGKAPRKQLATK [H3 11-23 T G G Kac A P Rme2s K Q L A T K],peptide microarray binding signal,"[1]; peptide modifications: H3K14ac H3R17me2s, binder concentration: 50 nM",0.00621 ± 0.00011
same,peptide microarray binding signal,"[1]; peptide modifications: H3K14ac H3R17me2s, binder concentration: 500 nM",0.0112 ± 0.00066
same,peptide microarray binding signal,"[2]; peptide modifications: H3K14ac H3R17me2s, binder concentration: 10 nM",0.0167 ± 0.00051
same,peptide microarray binding signal,"[2]; peptide modifications: H3K14ac H3R17me2s, binder concentration: 100 nM",0.02487 ± 0.00023
same,peptide microarray binding signal,[3]; [23],0.00702 ± 0.00068
same,peptide microarray binding signal,[3]; [24],0.00628 ± 0.00011
same,peptide microarray binding signal,[4]; [23],0.00362 ± 0.00034
same,peptide microarray binding signal,[4]; [24],0.00219 ± 3.5e-05
